Sampled rows, rich in hits. Any-hit rate of the full collection: about 2.7%.
MITF TRPM1 HTS = increases MITF-driven TRPM1 promoter luciferase signal | SK-MEL-5 TRPM1-promoter luciferase, 24 h; % of positive control, neutral wells = 0 | activation, % at 12.5 µM | hit rate 0.75% among 300,000 | AID 588334;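 active = mean activation of at least 80% with every replicate also reaching 80%; inconclusive = mean reaches 80% but some replicate falls short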;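 also: 0% = neutral control wells and 100% = parthenolide positive control wells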
Wnt act = activators of Wnt/beta-catenin signaling; Wnt/beta-catenin reporter cell assay, activator, plate reader; activation, % at 9.35 µM; hit rate 1.2% among 300,000; AID 743398; in the data active = activation above about 30%, passing the limit was not always enough; inconclusive = no clear call, values can overlap the other calls;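 also: 0% = neutral control wells and 100% = positive control wells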
HIV Env fusion = HIV envelope-mediated fusion inhibition | HeLa-JRFL Env/CEM21 cell fusion, luciferase | inhibition, % at 12.3 µM | hit rate 1.1% among 360,000 | AID 651610;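 active = mean replicate inhibition score of at least 50 and every replicate individually at or above 50; inconclusive = only one of the two criteria met; inactive = mean below 50 and not all replicates reaching 50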;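 also: 0% = plate neutral controls and 100% = maraviroc near 300 nM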
INS-1E GSIS act = GLuc luminescence reporter in INS-1E cells, primary screen for activators of glucose-dependent secretion of insulin. activation, % at 16.6 µM. INS-1E GLuc reporter insulin secretion, 2-3 h. hit rate 0.61% among 370,000;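 active = lowest replicate activation of at least 40%, so every replicate reaches that level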;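 also: 0% = median of neutral control wells and 100% = median of IBMX positive control wells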
CFTR F508del cor = CFTR F508del correction in bronchial cells; CFBE cells, YFP halide quenching; stimulated with forskolin plus potentiator P3; % fluorescence drop versus neutral controls; activity (quench increase), % at 7.58 µM; hit rate 0.36% among 350,000; AID 720511;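 active = mean added fluorescence quench of at least 8% versus neutral control, with both replicates also reaching 8%; inconclusive = only one of the mean or replicate conditions met; inactive = mean below 8% and not both replicates reaching 8%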;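 also: cells transiently co-express mutant CFTR-F508del with the halide-sensitive YFP; corrector assay measuring rescue of mutant channel to the surface after 24 h compound exposure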
* marks the source's active call; other numbers are inactive results; ? = inconclusive; . = no result shown; [ ] = another dose, or the depositor's remark.

SMILES	MITF TRPM1 HTS	Wnt act	HIV Env fusion	INS-1E GSIS act	CFTR F508del cor
C/C=C/c1cnc2c(c1)C(=O)N([C@@H](C)CO)C[C@@H](C)[C@@H](CN(C)Cc1cccc(C(=O)O)c1)O2	.	.	.	16.3	-4.7
C/C=C/c1cnc2c(c1)C(=O)N([C@H](C)CO)C[C@H](C)[C@@H](CN(C)C(=O)C1CCC1)O2	.	.	-9.2[16.7 µM]	0.8	-0.5
C[C@H](NC(=O)[C@H]1[C@H](CO)[C@H]2Cn3c(cccc3=O)[C@H]2N1CC1CCCC1)c1ccccc1	.	.	.	24.3	.
Cc1ccccc1OCc1nnc2c3cnn(C)c3ncn12	89.5*	.	.	-0.2	.
C[C@@H]1CCCCO[C@@H](CN(C)Cc2ccc(C(=O)O)cc2)[C@@H](C)CN([C@H](C)CO)C(=O)c2cc(NS(=O)(=O)c3ccccc3)ccc2O1	.	.	-8.5[16.7 µM]	0.6	1.2
COc1ccc(C(=O)OCC(=O)c2ccc(C3CCCCC3)cc2)cc1	1.0	.	.	-41.6	.
COc1ccc([C@@H]2[C@@H]3C(=O)N(C(C)(C)C)C(=O)[C@@H]3[C@]3(Cc4ccc(Cl)cc4)C(=O)N(c4cccc(F)c4)C(=O)N23)cc1	5.3	5.0	106.6*	0.0	-1.1
O=C(c1ccc2c(c1)OCO2)N(Cc1ccco1)C1(C(=O)NC2CCCCC2)CCCCC1	.	-4.9	88.5*	.	.
NC(=O)C1CC(=O)N(c2ccc(OCc3ccc(Cl)c(Cl)c3)cc2)C1 (stereo unspecified)	.	53.6*	-184.8	-22.0	-4.0
COc1cccc(Nc2nc(-c3cccnc3)cs2)c1	80.6*	17.5	-107.4	33.0	1.0
Cc1ccc(C)c(N(C(=O)c2nsc(Cl)c2Cl)C(C(=O)NC2CCCC2)c2ccc(O)cc2)c1 (stereo unspecified)	-3.1	.	88.5*	-36.3	.
O=C(Cc1cccnc1)N[C@H]1CC[C@H](CCNS(=O)(=O)c2ccccc2Cl)O[C@H]1CO	.	.	.	6.4	-1.0
Cc1ccc(C(=O)Nc2ccc3c(c2)CCC3)o1	74.1	.	-108.3	-2.7	.
CC=Cc1ccc2n(c1=O)C[C@@H]1[C@@H](CO)[C@H](C(=O)NCC(F)(F)F)[C@H]2N1C(=O)C1CCCC1 (mixture of isomers)	.	.	.	-2.2	2.8
CCC(=O)N1CC[C@@H]2[C@@H](CO)Nc3ccc(C#Cc4cccnc4)cc3[C@@H]21	.	.	.	26.5	-0.5
CCNC(=O)C[C@@H]1CC[C@H]2[C@@H](COC[C@H](O)CN2C(=O)C2CCOCC2)O1	.	.	-4.7[16.7 µM]	-2.1	0.3
COc1ccc(CN(C)C(=O)c2ccc(OCC(=O)Nc3cccc(C(F)(F)F)c3)c(OC)c2)c(OC)c1	-34.9	-1.7	75.7*	-36.1	-0.4
O=C(Nc1cc(Cl)cc(Cl)c1)C(c1ccccc1)N1CCCCC1 (stereo unspecified)	0.9	.	75.1*	.	.
CN1CCN(C(=O)[C@H]2[C@H](CO)[C@H]3Cn4c(ccc(C5=CCCCC5)c4=O)[C@@H]2N3S(C)(=O)=O)CC1	.	.	4.0[16.7 µM]	4.0	.
Cc1ccc(S(=O)(=O)Nc2ccc3c(c2)C(=O)N([C@H](C)CO)C[C@H](C)[C@H](CN(C)C(=O)Nc2c(C)noc2C)O3)cc1	.	.	-4.5[16.7 µM]	11.1	-2.9
Cc1ccc2[nH]c3c(=O)n(N)c(C)nc3c2c1	18.3	3.0	9.7	0.6	-1.8
CCCCCCCCCCn1ccc(=N)cc1	.	-16.1	77.5*	-2.8	-19.9
COc1cc(C(c2sc3nc(C)nn3c2O)N2CCN(c3ccccc3)CC2)cc(OC)c1OC (stereo unspecified)	.	-3.1	-11.3	.	8.5*
C[C@H]1CN([C@@H](C)CO)C(=O)c2cc(C3=CCCCC3)cnc2O[C@H]1CN(C)C(=O)Nc1ccccc1	.	.	-13.0[16.7 µM]	-23.5	1.7
Cc1ccc(S(=O)(=O)N(C)C[C@@H]2OCCCC[C@H](C)Oc3ccc(NC(=O)NC4CCCCC4)cc3C(=O)N([C@H](C)CO)C[C@@H]2C)cc1	.	.	-51.0[16.7 µM]	-14.1	-2.4
SMILES	MITF TRPM1 HTS	Wnt act	HIV Env fusion	INS-1E GSIS act	CFTR F508del cor
CCCNC(=O)N(C)C[C@@H]1Oc2ncc(C#Cc3ccncc3)cc2C(=O)N([C@@H](C)CO)C[C@H]1C	.	.	3.6[16.7 µM]	-12.4	-0.4
CN(C)CC(=O)Nc1ccc2c(c1)[C@H]1C[C@@H](CC(=O)NCc3ccncc3)O[C@@H](CO)[C@H]1O2	.	.	-0.8[16.7 µM]	-6.4	2.2
CCOC(=O)c1cnc2c(c(C)nn2C)c1Oc1ccc(OC)cc1	.	49.2*	-3.5	-2.2	1.3
C[C@H](CO)N1C[C@H](C)[C@H](CN(C)S(=O)(=O)c2cccs2)Oc2ccc(NC(=O)Nc3cccc4ccccc34)cc2CC1=O	.	.	75.3*[16.7 µM]	-24.5	-2.8
COC(=O)Cc1ccc(NC(=O)c2ccc(Br)o2)cc1	48.2	8.8	.	.	.
NC(c1csc(Nc2ccc(C(F)(F)F)cn2)n1)C1CCCCC1 (stereo unspecified)	.	-1.4	16.5	533.3*	0.2
COc1ccc(N(C(=O)c2ccco2)C(C(=O)NC2CCCC2)c2ccncc2)cc1 (stereo unspecified)	18.2	0.0	-8.4	85.1	0.2
O=C(COc1ncnc2cc(Cl)ccc12)c1ccc2c(c1)OCCO2	79.8	55.0*	-77.9	10.1	-0.7
COc1ccccc1CNC(=O)CCNS(=O)(=O)c1ccc2[nH]c(=O)oc2c1	-6.7	-1.3	3.3	53.0*	-1.9
COc1ccccc1C(=O)COC(=O)c1cc(=O)[nH]c2ccccc12	10.7	3.3	-10.4	23.8	-2.6
COc1ccc(-c2cc3ccccc3s2)cc1[C@H]1[C@H]2C=CC[C@@H](C)[C@@H]2C(=O)N1Cc1ccccc1	66.4	36.9*	-20.4	.	0.4
CC(/C=N/Nc1nc2ccccc2[nH]1)=C\c1ccccc1	-0.3	53.2*	-271.2	-22.6	4.5
COCCNC(=O)c1ccc2c3n(nc2c1)-c1ccc(C)cc1CO3	?	43.1*	-120.0	8.3	5.2
CN(C)S(=O)(=O)c1cccc(NC(=O)CSc2nc3c(cc2C#N)C(=O)CC(C)(C)C3)c1	-67.2	0.1	70.2*	0.0	.
CC(/C=N/NC(=O)c1cccs1)=C\c1ccco1	72.4	38.9*	-32.1	3.0	-1.3
Cc1ccccc1CN(c1ccc(C(=O)Nc2ccccc2C(=O)NCc2ccco2)cc1)S(C)(=O)=O	-1.3	.	61.4*	-23.4	.
COc1ccc(-n2nnnc2-c2cccc(OC)c2)cc1	-21.3	-8.6	56.4*	.	.
Cc1noc(C)c1C(=O)Nc1nc(-c2cccs2)cs1	41.9	30.2*	.	-11.6	1.4
COc1ccc(OC)c2c1C(=O)c1ccccc1C2=O	.	8.9	-98.8	33.6	.
COc1cccc(CNc2nc3cc(-c4ccccc4)sc3c(=O)n2C)c1	.	.	63.0*	23.6	0.6
O=C(NCCNC(=O)c1cc(OCC(F)(F)F)ccc1OCC(F)(F)F)Nc1cccc(C(F)(F)F)c1	-7.0	.	84.1*	.	.
C[C@@H]1CCCCO[C@@H](CN(C)C(=O)NC2CCCCC2)[C@@H](C)CN([C@H](C)CO)C(=O)c2cc(NC(=O)c3ccccc3)ccc2O1	.	.	15.8[16.7 µM]	-10.8	2.0
O=C(COc1ccc2c(c1)CCC2)Nc1ccccn1	-49.5	11.8	.	-1.4	-0.8
C[C@H]1CN([C@@H](C)CO)C(=O)Cc2cc(NC(=O)Cc3cn(C)c4ccccc34)ccc2O[C@H]1CN(C)Cc1ccc(C(=O)O)cc1	.	.	-3.2[16.7 µM]	-22.6	4.6
COc1ccccc1/C=C1\SC(=S)N(CCC(=O)Nc2cccc(O)c2)C1=O	.	-2.0	69.7*	3.0	0.8
SMILES	MITF TRPM1 HTS	Wnt act	HIV Env fusion	INS-1E GSIS act	CFTR F508del cor
Cc1ccsc1/C=C1\CCC(C2CCCC2)C1=O (stereo unspecified)	75.5	46.6*	-124.4	-15.5	-2.1
O=C(NCC[C@@H]1CC[C@@H](NC(=O)C2CCOCC2)[C@@H](CO)O1)Nc1ccc(Cl)cc1	.	.	8.8[16.7 µM]	-0.1	-0.1
O=S(=O)(NCC[C@H]1CC[C@H](NS(=O)(=O)c2ccccc2Cl)[C@H](CO)O1)c1ccc(Cl)cc1	.	.	58.4*[16.7 µM]	-9.7	0.6
COc1ccccc1CNC(=O)C[C@@H]1C[C@H]2c3cc(NC(=O)Nc4ccccc4F)ccc3O[C@H]2[C@@H](CO)O1	.	.	-14.9[16.7 µM]	-0.3	0.5
O=C(CSC(=S)N1CCCC1)c1ccccc1	50.5	45.4*	-46.9	.	-1.7
CCOC(=O)c1c(NC(=O)C2CCCN2S(=O)(=O)c2cccc3nsnc23)sc(C)c1C (stereo unspecified)	-1.5	-2.2	63.6*	-4.4	1.4
O=[N+]([O-])c1cc(/C=N/N2CCCCC2)ccc1Cl	99.2*	10.0	-27.2	-33.7	1.3
C[C@@H]1CN([C@@H](C)CO)C(=O)c2cc(NC(=O)c3ccccc3)ccc2O[C@@H](C)CCCCO[C@@H]1CN(C)C(=O)Cc1ccccc1	.	.	-8.3[16.7 µM]	-24.6	-0.3
CCCCn1c(-c2csc3ccccc23)n[nH]c1=S	-3.3	.	-19.6	25.6	.
COc1ccc(S(=O)(=O)n2ccc(-c3ccc(OCCN(C)c4ccccn4)cc3)n2)cc1	.	-7.8	75.4*	.	.

Bioassay records (PubChem BioAssay)
